Growth inhibition data for 40 compounds are collected here from PubChem BioAssay (NCI).

Molecules are shown by their SMILES. The panel holds about 79,000 compounds, 15% with a hit somewhere; the sample as a whole holds those more often. Calls of active or inactive are those of the source. Rule as the data show it: active = growth inhibition above about 70%; inactive = the rest.

The assay is described as follows: NCI Yeast Anticancer Drug Screen. Data for the cln2 rad14 strain (AID 165).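 Also: 0% = growth equal to vehicle treated cultures.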 The following applies: S. cerevisiae cln2 rad14 strain, at 50.0 µM, hits give high values. In short, it runs like this:
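Growth inhibition, relative to vehicle-treated controls, is the read-out. The test organism is a yeast strain with defined genetic alterations, cln2 rad14.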
Regarding `CCOC(=O)C(NC(C)=O)C(C)O` (stereo not given), the growth inhibition is 3.85% (inactive). In the case of `NC(=O)/C(=N/O)c1ccccc1` it was 1.25% (inactive); in that of `CC1CC(C)(C)C(C[NH-])C1[NH-].[Cl][Pt+2][Cl]` (stereo not given), 24.1% (inactive).

As for `NC1C2C3C=CC(C3)C12` (stereo not given), the growth inhibition is -28.9% (inactive). In the case of `CC(=O)Nc1cccc2c(OC(C)=O)cccc12` it was -50% (inactive). In the case of `N#Cc1c(-c2ccco2)cc(-c2ccccc2)[nH]c1=O` it was 33.3% (inactive).

As to `COn1c(-c2ccccc2)nc2c1C(=O)N(C)CN2C`, the growth inhibition is -47.8% (inactive). In the case of `CCCCCC(=O)OCCCCCO` it was 13.2% (inactive); in that of `O=C1CCSC(=S)N1c1ccc(F)cc1F`, 28.9% (inactive); in that of `O=C(Cc1ccccc1)N(c1ccccc1)c1ccccc1`, 14.7% (inactive). In the case of `CCCCN(CCCC)Cc1ccnc(C)c1O` it was 8.7% (inactive); in that of `COc1ccc2nc(NC(=O)Nc3ccc(Cc4ccc(NC(=O)Nc5nc6ccc(OC)cc6s5)cc4)cc3)sc2c1`, 10.3% (inactive); in that of `N#Cc1c(N)nc2c3c1NC(=O)C(C(N)=O)C3c1ccccc1O2` (stereo not given), 2% (inactive). In the case of `C/C(CC(=O)Nc1ccccn1)=N\c1ccccn1` it was -0.35% (inactive); in that of `CCc1cc(CSc2ccc(Cl)cc2)ccc1N`, 97.2% (active).

Regarding `C=CCO[Si](OCC=C)(OCC=C)OCC=C`, the growth inhibition was 13.9% (inactive).

With `CC(=O)c1sc2c(c1OC(=O)c1ccc(Cl)cc1)c(=O)n(-c1ccccc1)c(=S)n2-c1ccccc1`, the growth inhibition was 7.95% (inactive). In the case of `OCC1CC=CCC1` (stereo not given) it was 16% (inactive). In the case of `C=CCNCC(O)C(F)(F)C(F)(F)C(F)(F)C(F)(F)C(F)(F)C(F)(F)F` (stereo not given) it was -6.9% (inactive); in that of `COc1ccc(-n2c(N)c(C#N)c(C#N)c2-c2ccco2)cc1`, -20.1% (inactive).

`CCC(=N\NC(=S)NC)/C(C)=N\NC(=S)NC`: the growth inhibition was -36.1% (inactive). In the case of `O=c1c2nn3c(=O)n(-c4ccccc4)c(=O)c3nn2c(=O)n1-c1ccccc1` it was -5.8% (inactive); in that of `CC(=O)Nc1cccc(O)c1`, -13.8% (inactive); in that of `O=[N+]([O-])c1cccc(NSNc2cccc([N+](=O)[O-])c2)c1`, 23.1% (inactive). In the case of `CN(C)CC1CCCC(CN(C)C)C1OC(=O)c1ccccc1` (stereo not given) it was -37.5% (inactive); in that of `CCCCOc1cc2c(cc1C(C)c1ccccc1)OCO2` (stereo not given), 2.8% (inactive).

`Cc1c(Cl)cccc1NC(=O)C(=O)C(C(=O)c1ccccc1-c1ccccc1)C1OC(=O)c2ccccc21` (stereo not given): the growth inhibition is -41.8% (inactive).

For the compound `CCCCCCCCCCCCCCCCC/C(CC)=N/Nc1ccc([N+](=O)[O-])cc1[N+](=O)[O-]`, the growth inhibition was -38.8% (inactive). Consider `CC(Br)C(=O)c1ccc2ncccc2c1` (stereo not given), for which the growth inhibition was -1.45% (inactive). For `CCN1CCC(O)(c2ccc(Oc3ccc(F)cc3)cc2)C(C(=O)c2ccc(Oc3ccc(F)cc3)cc2)C1` (stereo not given), the growth inhibition is 5.95% (inactive). `O=c1[nH]c(=O)n(CCCCOc2ccccc2)cc1-c1ccccc1`: the growth inhibition was 0.7% (inactive).

Take `FC(F)(F)c1cccc(C2SCc3nc4ccccc4n32)c1` (stereo not given): the growth inhibition is 0.45% (inactive). In the case of `CCOC(=O)C(=O)Nc1ccc2cc(OC)ccc2c1C#N` it was 35.2% (inactive).

Take `CCc1nc2c([nH]1)C(=O)c1ccccc1C2=O`: the growth inhibition was 9.25% (inactive). In the case of `CCOC(=O)C(F)C(C)=O` (stereo not given) it was 97.4% (active); in that of `CN(/N=C/c1ccccn1)C1=NCCCN1`, 5.35% (inactive). In the case of `CC(C)CC(N)C(=O)NC(Cc1cc2ccccc2[nH]1)C(=O)O` (stereo not given), the growth inhibition is -17.9% (inactive). In the case of `N#CC[N+]1(Cc2ccccn2)CCCC1` it was 6.4% (inactive); in that of `Cc1cccc2c(/C=C/c3ccc(N(C)C)cc3)ccnc12`, -22.2% (inactive). In the case of `CC(=O)n1nnc(CC#N)c1-c1ccccc1` it was 5.1% (inactive).
